Peg3 prom inh: Peg3 promoter-driven luciferase inhibitors, primary screen, cell-based, HeLa, luciferase luminescence; HeLa PEG-Prom luciferase reporter, overnight; inhibition, % at 20 µM; 360,000 tested, 1.7% active; AID 588405, 2011;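 active = inhibition of at least 50% at 20 µM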
ABHD5-PLIN5 inh: ABHD5-PLIN5 interaction inhibitors, primary screen, cell lysate, split luciferase complementation, luminescence. 360,000 tested, 0.78% active. AID 602281, 2012. inhibition, % at 4 µM. Split G. princeps luciferase complementation, 4 h. Perilipin-5 (Homo sapiens) + 1-acylglycerol-3-phosphate O-acyltransferase ABHD5 (Homo …;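 active = inhibition above the mean inhibition across every tested compound plus 3 SD, cut at about 22% in these data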
Target sequence (Q00G26 whole entry, looked up): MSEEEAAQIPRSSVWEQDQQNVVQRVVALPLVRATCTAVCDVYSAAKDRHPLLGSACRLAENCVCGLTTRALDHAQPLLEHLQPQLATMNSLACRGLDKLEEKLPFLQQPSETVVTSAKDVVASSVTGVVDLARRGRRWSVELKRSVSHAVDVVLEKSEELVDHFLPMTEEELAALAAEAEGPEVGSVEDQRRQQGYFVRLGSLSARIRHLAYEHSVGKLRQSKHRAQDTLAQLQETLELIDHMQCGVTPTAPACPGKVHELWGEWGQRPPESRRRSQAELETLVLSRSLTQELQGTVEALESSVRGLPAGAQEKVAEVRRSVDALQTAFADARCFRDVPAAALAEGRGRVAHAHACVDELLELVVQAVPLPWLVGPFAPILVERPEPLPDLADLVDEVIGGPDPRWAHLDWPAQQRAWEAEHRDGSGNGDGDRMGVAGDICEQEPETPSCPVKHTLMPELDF
Target sequence (Q8WTS1 whole entry, looked up): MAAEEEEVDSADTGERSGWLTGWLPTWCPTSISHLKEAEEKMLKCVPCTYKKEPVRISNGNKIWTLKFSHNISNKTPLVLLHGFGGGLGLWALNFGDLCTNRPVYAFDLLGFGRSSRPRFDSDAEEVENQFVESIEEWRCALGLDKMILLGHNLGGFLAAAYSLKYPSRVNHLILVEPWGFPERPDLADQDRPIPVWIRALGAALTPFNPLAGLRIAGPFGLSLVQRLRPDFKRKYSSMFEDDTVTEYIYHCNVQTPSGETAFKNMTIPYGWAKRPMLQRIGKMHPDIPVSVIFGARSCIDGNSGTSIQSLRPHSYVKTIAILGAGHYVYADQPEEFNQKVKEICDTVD
PAX8 inh HTS: inhibitors of PAX8-driven TPO luciferase reporter, primary screen, RMG-I cells, single concentration; 360,000 tested, 1.2% active; SteadyGlo, 24 h; inhibition, % at 12.6 µM;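 active = mean replicate inhibition at least 60% with every replicate also reaching 60%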;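 note: luciferase light reporting Pax8 driven TPO promoter activity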
EWS-Fli inh: EWS/Fli-driven NR0B1 reporter inhibitors, primary screen, A673 cells, NR0B1 luciferase, luminescence, MLPCN library | viability-normalised | inhibition, % at 12.6 µM | 350,000 tested, 0.67% active | AID 651661, 2012;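 active = mean inhibition of at least 50% after viability correction, with every replicate also passing that limit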;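 note: firefly luciferase signal divided by Alamar Blue viability fluorescence both relative to DMSO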
Shn3 3UTR inh: reduction of Shn3 3'UTR firefly luciferase signal, primary screen, Schnurri-3 inhibitor project, cell-based, Clone20 osteoblasts, set 2; Clone20 osteoblast Shn3 3'UTR firefly luciferase, 24 h; inhibition, % at 12.5 µM; 360,000 tested, 0.52% active;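 active = mean inhibition of at least 75% with every replicate also reaching 75%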
TRPM1 prom inh: inhibitors of MITF-dependent TRPM1 promoter reporter, primary screen, cell-based, SK-MEL-5, single point, luciferase | SK-MEL-5 TRPM1 promoter luciferase, 24 h | AID 488899, 2010 | 330,000 tested, 0.83% active | inhibition, % at 12.5 µM;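 active = mean inhibition across replicates of 60% or more, whatever share of single replicates reaches that level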
A number is an active result; i = inactive; ? = inconclusive; nt = no result given. The list is not random: actives were taken first. Their share in the collection is about 3%.

SMILES	Peg3 prom inh	ABHD5-PLIN5 inh	PAX8 inh HTS	EWS-Fli inh	Shn3 3UTR inh	TRPM1 prom inh
Cc1c(CCC(=O)O)c(=O)oc2cc3oc4c(c3cc12)CCCC4	i	i	i	57	i	i
CN(C)C(=O)C[C@H]1C=C[C@H](NS(=O)(=O)c2ccccc2)[C@@H](CO)O1	nt	nt	i	i	nt	nt
COc1cc(NC(=O)C/C(C)=N/NC(=O)Cc2ccccc2)c(OC)cc1Cl	i	i	i	nt	i	i
O=C(CO)c1c[nH]c2ccccc12	107	i	nt	i	i	nt
Cc1ccc(S(=O)(=O)N(C)C[C@@H]2Oc3ccc(NC(=O)Nc4ccc(F)cc4)cc3CC(=O)N([C@@H](C)CO)C[C@H]2C)cc1	nt	nt	i	i	nt	nt
Cc1ccc(S(=O)(=O)/C(=C/Cl)NC(=O)c2ccccc2)cc1	81	i	94	nt	i	i
COc1cccc(NC(=O)N2CC3(C2)[C@H](c2ccccc2)[C@@H](CO)N3C(=O)C2CCC2)c1	nt	nt	i	i	nt	nt
CCOC(=O)c1ccc(N=c2sc(C(=O)OC)cc(=O)n2Cc2ccco2)cc1	100	i	i	i	i	i
C[C@@H]1CCCCO[C@@H](CN(C)C(=O)Nc2ccc(F)cc2)[C@H](C)CN([C@H](C)CO)C(=O)c2cc(NC(=O)NC3CCCCC3)ccc2O1	nt	nt	i	i	nt	nt
C[C@H](CO)N1C[C@H](C)[C@@H](CN(C)C(=O)Nc2ccccc2)OCCCC[C@H](C)Oc2ccc(NC(=O)C3CCCCC3)cc2C1=O	nt	nt	i	i	nt	nt
CCOC(=O)c1c(CSC(=N)N)n(C)c2cc(Br)c(OC(C)=O)cc12	i	i	i	i	i	i
CCN(CC)S(=O)(=O)c1ccc(N/N=C/c2ccc(O)cc2O)nc1	i	i	72.4	nt	?	i
Cc1ccc(Sc2nc(-c3ccccc3)nnc2C(F)(F)F)cc1	105.1	i	nt	nt	i	i
Cc1ccc(C(=O)OC(C)C(=O)NC2CCCCC2)cc1S(=O)(=O)N1CCCCC1 (stereo not given)	i	i	i	i	i	i
O=C1CCSC2=C1SCc1sccc12	nt	22.3	i	i	nt	nt
CC(C)NC(=O)Nc1ccc2c(c1)CC(=O)N([C@@H](C)CO)C[C@@H](C)[C@H](CN(C)Cc1ccc(Oc3ccccc3)cc1)O2	nt	nt	i	i	nt	nt
COc1ccc(C2C(C#N)=C(N)Oc3c2ccc2cccnc32)cc1OC (stereo not given)	i	i	86	i	i	i
O=C(NCC1CCCO1)C(=O)NCC(c1ccco1)N1CCN(c2ccc(F)cc2)CC1 (stereo not given)	i	i	i	i	i	i
COc1cccc(CNCCc2c[nH]c3ccccc23)c1OCc1ccc(F)cc1	105.4	i	nt	nt	i	i
CC1=NN(c2nc(N)nc(/C(C#N)=C/c3ccc([N+](=O)[O-])o3)n2)C(C)(C)C1	102	i	i	70	98	91
C[C@@H]1CCCCO[C@@H](CN(C)C(=O)c2ccccc2)[C@H](C)CN([C@H](C)CO)C(=O)c2cc(NC(=O)Nc3ccc4c(c3)OCO4)ccc2O1	nt	nt	i	i	nt	nt
COC(=O)C1=C2SCC(=O)N2C(N)=C(C#N)C1	i	i	i	i	i	i
N=c1c2c(n(Cc3ccc(Cl)c(Cl)c3)c3c1CCC3)CCCC2	i	i	nt	nt	i	71
Cc1cc2[nH]c3c4ccccc4nc(C)c3c2cc1C	106.3	i	85.8	60.7	i	86.2
CC(C)CC#Cc1ccc2c(c1)O[C@H](CN(C)C(=O)CN(C)C)[C@@H](C)CN([C@@H](C)CO)S2(=O)=O	nt	nt	nt	i	nt	nt
SMILES	Peg3 prom inh	ABHD5-PLIN5 inh	PAX8 inh HTS	EWS-Fli inh	Shn3 3UTR inh	TRPM1 prom inh
COc1ccccc1N1CCN(C(=O)c2[nH]c(C(F)(F)F)nc2-c2ccccc2)CC1	i	i	i	71.8	i	nt
Cc1cc2ncc(-c3ncc(C(F)(F)F)cc3Cl)cn2n1	i	i	nt	54	i	i
C#CCN(C[C@H]1[C@H](OC(=O)Nc2c(C)noc2C)[C@H](OC(=O)Nc2c(C)noc2C)C[C@@H](C(=O)OC)[C@H]1C(=O)OC)S(=O)(=O)c1ccc(C)cc1	i	i	97	i	i	nt
O=[N+]([O-])c1ccc(/C=N/N=C/c2ccc([N+](=O)[O-])o2)o1	105	i	i	?	98	87
COc1ccc(NC(=O)N(C)[C@H]2C[C@H]3c4[nH]c5ccc(-c6ccc7c(c6)OCO7)cc5c4CCN3C[C@H]2[C@H](C)O)cc1	55	i	i	i	i	nt
O=C1NC(=S)SC1=Cc1ccc2c(c1)OCO2	i	i	i	i	i	i
O=C(/C=C/c1ccc([N+](=O)[O-])s1)N1CCCC1	i	i	?	i	i	84.7
COc1cccc(S(=O)(=O)Nc2ccc3c(c2)[C@@H]2C[C@@H](CC(=O)NCc4ccccc4F)O[C@@H](CO)[C@@H]2O3)c1	nt	nt	68	i	nt	nt
Cc1ccc2c(Cl)cc(Cl)c(O)c2n1	i	i	i	i	i	73
C[C@@H]1CN([C@H](C)CO)S(=O)(=O)c2ccc(/C=C/c3ccccc3)cc2O[C@H]1CN(C)Cc1cncnc1	nt	nt	i	i	nt	nt
Nc1ccc2nc(NC(=O)C3CCCCC3)sc2c1	i	i	i	i	i	i
Cc1ccc2nc(-c3ccc(NC(=S)NC4CC(C)(C)NC(C)(C)C4)cc3)sc2c1	105	i	91	i	i	i
C[C@@H]1CN([C@@H](C)CO)C(=O)c2cc(NS(=O)(=O)c3cn(C)cn3)ccc2O[C@H]1CN(C)Cc1ccc(C(=O)O)cc1	nt	nt	nt	i	nt	nt
Cc1[nH]n(-c2ccccc2)c(=O)c1N=Nc1cccc(C(=O)O)c1	63.5	i	64.9	62.5	i	?
C[C@H](CO)N1C[C@H](C)[C@@H](CN(C)C(=O)Nc2ccc(F)cc2)Oc2ncc(C#C[C@@H](C)O)cc2C1=O	nt	nt	nt	i	nt	nt
Cc1ccc(-c2ccc([C@@H]3[C@@H]4CN(Cc5ccccc5F)C[C@H]3N4)cc2)cc1	nt	nt	89.4	i	nt	nt
CN1CCN(/N=C/c2ccc(N(C)c3ccccc3)cc2)CC1	i	i	i	i	i	i
O=C(c1ccccc1)N1CC[C@H]2[C@H](CO)Nc3ccc(-c4ccccc4F)cc3[C@H]21	nt	nt	i	i	nt	nt
O=C(Nc1ccccc1F)N1CCCCN2[C@H](C1)[C@H](c1ccc(/C=C/c3ccccc3)cc1)[C@@H]2CO	nt	nt	i	i	nt	nt
O=C(Cn1sc2ccccc2c1=O)NC12CC3CC(CC(C3)C1)C2	i	59	nt	nt	i	i
CC1CCc2c(sc3ncn(CC(=O)N=Nc4c(O)[nH]c5ccccc45)c(=O)c23)C1 (stereo not given)	i	i	i	i	i	i
Cc1ccc(NS(=O)(=O)c2ccc(-c3cnc(C4CC4)o3)cc2)cc1	i	i	i	i	i	i
